The structures appear in SMILES notation. “And” between values parts separate entries of the source, which are not always exact repeats. Equal values may be shown once. Some compounds were tested as several samples or in several runs, with calls that do not always agree. The source made the active and inactive calls.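 The calls were made as follows, unless noted: active = thallium flux through the channel raised or lowered by more than 3 SD from vehicle-only wells, actives on both sides; inactive = the rest.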

This is an account of results in PubChem BioAssay.

The nature of assay [1]: Wnt pathway potentiators raising nuclear beta-catenin – imaging, WNT3A-conditioned medium, mouse C2C12, NPC library, primary screen (AID 1117326; in the data active = nuclear beta-catenin stimulation mostly above about 4.2%, no sharp cut-off; inactive = mostly below about 10%). The note with it: stronger effect = higher value.
The nature of assay [2]: stimulators of insulin release from INS-1E, primary screen, cell-based, 5 mM glucose, NPC library (AID 1117329;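 active = compound raises insulin release from rat beta cells at 5 mM glucose, no numeric limit stated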). The note with it: rat INS-1E insulin secretion, at 10 µM, stronger effect = higher value.
A short description of assay [3]: growth inhibition of GSK3B-pretreated HCT116 cells – cell-based, CellTiter-Glo, 0.2 to 20 µM (AID 1117336;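 active = compounds lowering colon cancer cell viability after pretreatment blocking the GSK3B kinase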). The note with it: HCT116 viability after GSK3B inhibitor, at 20 µM, stronger effect = higher value.
The nature of assay [4]: inhibition of endothelial tube formation, primary screen, imaging, VEGF stimulated, CD31 staining, tube area, NPC library (AID 1117340;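 active = compound that reduces growth-factor-driven endothelial tube area in a mixed cell culture, no cutoff stated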). The note with it: VEGF-stimulated ADSC/ECFC co-culture, at 10 µM, stronger effect = higher value.
Assay [5] in a line: GLP1 release stimulators, primary, NCI-H716, NPC library (AID 1117341;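 active = compound raises GLP1 secretion from the human gut endocrine cells, with no numeric limit stated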). The note with it: NCI-H716 cells, at 10 µM, stronger effect = higher value.
Assay [6] in a line: HCT116 colon cancer cell growth inhibition, primary screen, CellTiter-Glo luminescence, NPC library (AID 1117342;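 active = compounds that lower survival of HCT116 colon cancer cells in the luminescence readout, no numeric limit stated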). The note with it: at 20 µM (top of the series).
Assay [7] is described as follows: reduced SW480 viability measured with CellTiter-Glo, NPC library, primary (AID 1117343;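 active = compounds that lower viability of the colon cancer cells in the luminescence readout, with no numeric limit stated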). The note with it: CellTiter-Glo luminescence; at 20 µM (top of the series). In general terms: ATP-based viability assays read luminescence as a measure of living cells.
Assay [8] in a line: NPC library primary testing for decreased DLD-1 cell viability via CellTiter-Glo (AID 1117346;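 active = compounds that lower survival of DLD-1 colon cancer cells in the luminescence readout, no cutoff given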). The note with it: DLD-1 viability, CellTiter-Glo luminescence; at 20 µM (top of the series).
The target of assay [9] is 6-phosphogluconate dehydrogenase, decarboxylating (Homo sapiens) (UniProt P52209). Nature of the assay: inhibition of human phosphogluconate dehydrogenase – biochemical, recombinant enzyme, NADPH absorbance, primary screen (AID 1159550;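 active = at least 20% inhibition of 6-phosphogluconate dehydrogenase activity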). The note with it: recombinant 6PGD, NADPH absorbance 341 nm; at 10 µM; stronger effect = higher value.
Assay [10] can be described thus: EMT-state selective cytotoxicity in co-culture – imaging, PC-3E GFP, TEM4-18 mCherry, primary screen (AID 1345086;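 active = compounds killing one labelled cell type while sparing the other, by normalised counts and ratio limits, not self-fluorescent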;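 as to all read-outs here: cells exposed to compound for 72 h before imaging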;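 as to red/green cell ratio (normalised): normalised mesenchymal count divided by normalised epithelial count so high means epithelial killing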). The note with it: PC-3E GFP / TEM4-18 mCherry co-culture, imaging cell counts, at 1 µM; for red/green cell ratio (normalised): actives lie on both sides, counts scaled to control wells, 1 = unselective.
Assay [11] can be described thus: MELAS cybrid and Rieske KO viability enhancers – cell-based, MELAS cybrids, Rieske KO mouse fibroblasts, CellTiter-Glo, primary screen (AID 1508586;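 active = mean z-score across replicates of 1.96 or higher in either the MELAS or the Rieske mutant cell line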;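 also: z relative to plate mean and SD of compound and empty wells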). The note with it: low glucose.
The target in assay [12] is NAD(+) hydrolase SARM1 (Homo sapiens) (UniProt Q6SZW1). Nature of the assay: blocking NAD cleavage by SARM1 SAM-TIR – cell lysate, NAD-Glo luminescence (AID 1508614;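 active = compound whose remaining NAD level is above about 45 nM, limit read from the data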;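 also: higher remaining NAD means stronger inhibition of SARM1 NADase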). The note with it: SAM-TIR HEK293T lysate NADase, at 1 µM, stronger effect = higher value.
A further assay has as its system F380Y. Description: BK channel mutant inhibitors and activators – cell-based, U2OS BacMam, thallium flux, beta subunits, selectivity assay, profiling panel (AID 1259406).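 Also: initial slope of Thallos dye fluorescence rise after thallium is added; log ratio against the mean of 0.3% DMSO vehicle wells on the same plate.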 The note with it: U2OS BacMam BK variants, at 30 µM.
The subject of another assay is F380Y/beta1. Described as above. The note with it: U2OS BacMam BK variants, at 30 µM.
The next assay concerns F380Y/beta2Delta. The description is as above. The note with it: U2OS BacMam BK variants, at 30 µM.
A further assay concerns F380Y/beta4. The assay is described as above. The note with it: U2OS BacMam BK variants, at 30 µM.
Assay [13] deals with Calcium-activated potassium channel subunit alpha-1 (Homo sapiens) + Leucine-rich repeat-containing protein 26 (Homo sapiens) (UniProt Q12791+Q2I0M4). Described as above. The note with it: U2OS BacMam BK variants, F380Y/Slo1WT/gamma1, at 30 µM.
A further assay has as its system R275C. The description is as above. The note with it: U2OS BacMam BK variants, at 30 µM.
Assay [14] is described as follows: viability loss with induced miR-34 in A549 – imaging, A549 dox-inducible miR-34, nuclei and caspase counts, primary screen (AID 1347080;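 active = compounds whose cell count with miR-34 switched on is under 0.7 times the count with it off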). The note with it: A549 miR-34 inducible, Hoechst nuclei count, 48 h.
Where [15] appears, read: measured here: epithelial PC-3E GFP cell survival.
The mark [16] stands for this setting: measured here: mesenchymal TEM4-18 mCherry cell survival.
[17] abbreviates: MELAS cybrid survival, CellTiter-Glo 48 h, stronger effect = higher value.
Where [18] appears, read: Rieske KO mouse fibroblast survival, CellTiter-Glo 72 h.

Sequence of Calcium-activated potassium channel subunit alpha-1 (Homo sapiens) + Leucine-rich repeat-containing protein 26 (Homo sapiens) (Q2I0M4 whole entry, looked up, one chain of several): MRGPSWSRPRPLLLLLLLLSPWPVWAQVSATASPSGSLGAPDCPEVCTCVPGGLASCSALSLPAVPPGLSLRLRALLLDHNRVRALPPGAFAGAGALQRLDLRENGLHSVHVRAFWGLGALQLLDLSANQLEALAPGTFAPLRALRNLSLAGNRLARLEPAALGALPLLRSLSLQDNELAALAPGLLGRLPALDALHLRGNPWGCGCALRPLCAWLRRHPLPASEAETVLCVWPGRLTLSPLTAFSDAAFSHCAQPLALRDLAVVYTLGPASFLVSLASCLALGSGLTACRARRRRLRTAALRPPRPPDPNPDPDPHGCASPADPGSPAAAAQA
Sequence of NAD(+) hydrolase SARM1 (Homo sapiens) (Q6SZW1 whole entry, looked up): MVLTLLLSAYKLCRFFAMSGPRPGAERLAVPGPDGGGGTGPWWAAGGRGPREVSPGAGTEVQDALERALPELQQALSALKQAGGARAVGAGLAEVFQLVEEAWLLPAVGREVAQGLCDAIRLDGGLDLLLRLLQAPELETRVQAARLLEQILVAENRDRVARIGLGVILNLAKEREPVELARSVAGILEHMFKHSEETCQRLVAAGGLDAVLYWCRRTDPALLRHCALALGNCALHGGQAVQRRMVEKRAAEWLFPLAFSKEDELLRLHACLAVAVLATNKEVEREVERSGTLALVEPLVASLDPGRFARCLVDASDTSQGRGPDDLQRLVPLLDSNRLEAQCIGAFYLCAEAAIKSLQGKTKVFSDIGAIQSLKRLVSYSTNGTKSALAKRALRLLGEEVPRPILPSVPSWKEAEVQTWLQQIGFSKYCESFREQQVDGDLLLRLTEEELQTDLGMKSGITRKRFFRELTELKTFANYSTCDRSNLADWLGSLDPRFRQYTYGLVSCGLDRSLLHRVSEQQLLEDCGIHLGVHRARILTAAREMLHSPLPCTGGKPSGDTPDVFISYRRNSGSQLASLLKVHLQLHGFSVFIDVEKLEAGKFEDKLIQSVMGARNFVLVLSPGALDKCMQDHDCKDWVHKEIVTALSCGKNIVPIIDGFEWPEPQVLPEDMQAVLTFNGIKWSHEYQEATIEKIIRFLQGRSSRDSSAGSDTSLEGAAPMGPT
Sequence of 6-phosphogluconate dehydrogenase, decarboxylating (Homo sapiens) (P52209 whole entry, looked up): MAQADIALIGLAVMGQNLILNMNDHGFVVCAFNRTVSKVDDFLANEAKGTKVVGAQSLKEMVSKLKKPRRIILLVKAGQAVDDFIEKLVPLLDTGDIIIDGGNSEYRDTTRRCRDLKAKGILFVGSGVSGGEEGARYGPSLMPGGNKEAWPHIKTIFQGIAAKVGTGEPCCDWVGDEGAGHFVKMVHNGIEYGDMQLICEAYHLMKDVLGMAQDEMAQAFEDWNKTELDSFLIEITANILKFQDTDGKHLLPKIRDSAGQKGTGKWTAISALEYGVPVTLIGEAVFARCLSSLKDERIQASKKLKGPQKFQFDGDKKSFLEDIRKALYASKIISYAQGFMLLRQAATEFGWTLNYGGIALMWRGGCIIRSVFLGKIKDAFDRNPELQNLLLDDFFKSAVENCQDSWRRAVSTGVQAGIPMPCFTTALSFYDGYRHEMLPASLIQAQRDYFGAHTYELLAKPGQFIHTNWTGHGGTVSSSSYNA

By inhibition is commonly meant the drop in the measured response relative to a control, in per cent. Take `Nc1nc(N)c2nc(-c3ccccc3)c(N)nc2n1`: the nuclear beta-catenin stimulation is 17.3% (inactive) in assay [1] (at 10 µM) and 4.7% in assay [1] (stimulation, at 2 µM). For the same molecule, the insulin secretion stimulation in assay [2] was -0.7% (inactive). For the same molecule, the viability decrease in assay [3] is 91.2% (active). In addition, the tube area decrease in [4] is 10.4% (inactive). In [5], the GLP1 secretion stimulation is 2.6% (inactive). Besides, the inhibition of viability in assay [6] is 83% (active). In addition, the viability decrease (inhibition) in assay [7] was 75.8% (active); in [8], 0.75% (inactive). Besides, the inhibition in assay [9] was 13.3% (inactive). In addition, in assay [10], the red/green cell ratio (normalised) was 1.25 (inactive). For the same molecule, the normalised cell number in [10] (setting [15]) amounted to 1; in assay [10] (setting [16]) it was 1.25. In addition, the z-score in assay [11] (setting [17]) was -0.205 (inactive) and 1.1 (inactive); in assay [11] (setting [18]), -0.161 and 0.254. Besides, the remaining NAD in [12] is 10 nM (inactive). Moreover, the log fold change Tl+ flux is 0.00573 (inactive) in the assay on F380Y; -0.0403 (inactive) with F380Y/beta1; 0.0397 (inactive) in the assay on F380Y/beta2Delta; -0.00497 (inactive) with F380Y/beta4; 0.00721 (inactive) in [13]; -0.00764 (inactive) in the assay on R275C.
Regarding `NS(=O)(=O)c1cc2c(cc1C(F)(F)F)NC(Cc1ccccc1)NS2(=O)=O` (centres undefined), the nuclear beta-catenin stimulation in assay [1] (at 10 µM) was 0.1% (inactive); in [1] (stimulation, at 2 µM), 1.7%. In assay [2], the insulin secretion stimulation is 0.8% (inactive). Also, the viability decrease in assay [3] was -5.2% (inactive). Also, the tube area decrease in assay [4] was -25.6% (inactive). The GLP1 secretion stimulation in assay [5] is 1.6% (inactive). Besides, the inhibition of viability in assay [6] is -9.63% (inactive). Moreover, the figures for the viability decrease (inhibition) in assay [7] and in assay [8] were 18.1% (inactive) and -18.1% (inactive), respectively. Also, the inhibition in assay [9] is -18.8% (inactive). In addition, the red/green cell ratio (normalised) in assay [10] was 1.09 (inactive). Also, the normalised cell number is 1.12 in assay [10] (setting [15]) and 1.22 in [10] (setting [16]). For the same molecule, the fold change in [14] (stronger effect = lower value, cell number ratio, induced over uninduced) was 0.994 (inactive) and 0.853 (inactive) and 0.857 (inactive); in assay [14] (measured here: relative caspase fold change +Dox/-Dox) it was 3.31 and 1.41 and 3.71. Besides, the cell count was 10000 and 8170 and 11600 in assay [14] (measured here: total cells with miR-34 induction, stronger effect = lower value); 10100 and 9580 and 13500 in assay [14] (measured here: total cells without miR-34 induction). For the same molecule, the figures for the z-score in assay [11] (setting [17]) and in assay [11] (setting [18]) were 0.478 (inactive) and -0.203, respectively. The remaining NAD in assay [12] was 10 nM (inactive). The log fold change Tl+ flux in the assay on F380Y is 0.0508 (inactive); in the assay on F380Y/beta1, -0.0798 (inactive); with F380Y/beta2Delta, 0.0485 (inactive); with F380Y/beta4, 0.0179 (inactive); in assay [13], -0.0118 (inactive); with R275C, 0.0405 (inactive).
With `CCCNC(C)C(=O)Nc1ccccc1C` (centres undefined), the nuclear beta-catenin stimulation was 2.8% (inactive) in assay [1] (at 10 µM) and 0.2% in assay [1] (stimulation, at 2 µM). Also, in assay [2], the insulin secretion stimulation was -0.2% (inactive). Moreover, the viability decrease in assay [3] is -19.3% (inactive). Besides, the tube area decrease in [4] is -7.6% (inactive). The GLP1 secretion stimulation in assay [5] was -2.8% (inactive). The inhibition of viability in assay [6] is -6.47% (inactive). For the same molecule, the viability decrease (inhibition) in assay [7] was 14.5% (inactive); in assay [8] it was -13.2% (inactive). Besides, the inhibition in assay [9] is 10.3% (inactive). Besides, the red/green cell ratio (normalised) in [10] was 1.41 (inactive). The normalised cell number in [10] (setting [15]) was determined as 0.93; in assay [10] (setting [16]), 1.32. The z-score in [11] (setting [17]) was 0.649 (inactive) and 0.0198 (inactive) and 0.84 (inactive); in assay [11] (setting [18]), -0.309 and -0.0551 and 0.281. The remaining NAD in assay [12] is 10 nM (inactive). The log fold change Tl+ flux in the assay on F380Y is 0.0152 (inactive); in the assay on F380Y/beta1, 0.00249 (inactive); with F380Y/beta2Delta, 0.0464 (inactive); in the assay on F380Y/beta4, 0.0146 (inactive); in assay [13], -0.0185 (inactive); in the assay on R275C, -0.0216 (inactive).
For `CC[N+](C)(C)c1cccc(O)c1`, the nuclear beta-catenin stimulation is -1.7% (inactive) in assay [1] (at 10 µM) and 0.9% in assay [1] (stimulation, at 2 µM). For the same molecule, in [2], the insulin secretion stimulation is 0% (inactive). For the same molecule, the viability decrease in assay [3] is -29% (inactive). Further, the tube area decrease in [4] is -7.4% (inactive). In addition, in assay [5], the GLP1 secretion stimulation was 0.7% (inactive). Further, the inhibition of viability in assay [6] was -0.1% (inactive). Besides, the values for the viability decrease (inhibition) in assay [7] and in assay [8] were -11.1% (inactive) and -13.2% (inactive), respectively. Also, the inhibition in [9] is -4.48% (inactive). For the same molecule, in assay [10], the red/green cell ratio (normalised) is 1.2 (inactive). The normalised cell number worked out at 0.65 in assay [10] (setting [15]) and 0.78 in [10] (setting [16]). For the same molecule, the z-score in assay [11] (setting [17]) was -0.344 (inactive); in assay [11] (setting [18]), 0.198. The remaining NAD in assay [12] was 10 nM (inactive). For the same molecule, the log fold change Tl+ flux is 0.0242 (inactive) in the assay with F380Y; -0.0227 (inactive) with F380Y/beta1; 0.0329 (inactive) in the assay on F380Y/beta2Delta; 0.00778 (inactive) in the assay on F380Y/beta4; -0.0327 (inactive) in [13]; 0.00231 (inactive) in the assay on R275C.
In the case of `CN(C)CCCN1c2ccccc2Sc2ccc(Cl)cc21`, the nuclear beta-catenin stimulation is 5.5% (inactive) in assay [1] (at 10 µM) and 0.9% in assay [1] (stimulation, at 2 µM). For the same molecule, the insulin secretion stimulation in assay [2] was 8.9% (inactive). Also, the viability decrease in [3] is 82% (active). Moreover, the tube area decrease in assay [4] was 68.7% (active). Further, the GLP1 secretion stimulation in [5] is 15.5% (inactive). Also, the inhibition of viability in assay [6] is 96.1% (active). The viability decrease (inhibition) in assay [7] was 128% (active); in assay [8], 93.1% (active). For the same molecule, the inhibition in assay [9] is 10.5% (inactive). The red/green cell ratio (normalised) in [10] was 1.34 (inactive). Further, the normalised cell number in [10] (setting [15]) was 0.97; in [10] (setting [16]), 1.3. For the same molecule, the z-score in [11] (setting [17]) is 2.27 (active) and 0.163 (inactive) and 0.651 (inactive); in assay [11] (setting [18]), -0.778 and 0.446 and 0.902. Further, the remaining NAD in assay [12] is 10 nM (inactive). Further, the log fold change Tl+ flux in the assay with F380Y was 0.156 (active); in the assay on F380Y/beta1, -0.176 (active); with F380Y/beta2Delta, 0.221 (active); in the assay with F380Y/beta4 it was 0.171 (active); in assay [13] it was 0.0114 (inactive); in the assay with R275C, -0.0248 (inactive).
